# According to PubChem BioAssay:
# Results filed as inconclusive are left out. Calls of active or inactive are those of the source.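 How the source made its calls, unless noted: active means normalized viability below 100% at a tested concentration; inactive means the rest.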
# What was measured:
# [1] = viability loss in pontine glioma line – cell-based, SU-DIPG-XXV, MIPE5.0, CellTiter-Glo, qHTS, dose response (AID 1347065; cut-off not given, nearly all actives have AC50 up to about 26 µM;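 further: cells exposed to compound for 48 hours before ATP readout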); settings: CellTiter-Glo ATP luminescence
# [2] = SU-DIPG-XXV glioma cell viability, MIPE5.0 library, qHTS (AID 1347068; cut-off not given, nearly all actives have IC50 up to about 30 µM;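 on IC50: cells exposed to compound for 48 hours before viability readout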)
# [3] = JHH-DIPG-1 glioma cell viability, MIPE5.0 library, CellTiter-Glo luminescence, qHTS (AID 1347067; cut-off not given, nearly all actives have AC50 up to about 26 µM;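 further: cells exposed to compound for 48 hours before readout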); settings: JHH-DIPG-1 glioma viability, CellTiter-Glo ATP luminescence
# [4] = sensitizers of A549 cells to miR-34 induction, primary screen, imaging, A549 dox-inducible miR-34, nuclei and caspase counts (AID 1347080;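 active means compounds whose cell count with miR-34 switched on is under 0.7 times the count with it off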); settings: A549 miR-34 inducible, Hoechst nuclei count, 48 h
# [5] = modifiers of HSF1 nuclear foci, imaging, Selleck Cancer Library (AID 1347162; in the data active means plate-normalised HSF1 focus index below about 0.46); settings: human cells, at 10 µM; SSMD: measured here: HSF1 foci SSMD mean; cell count: measured here: cell number; plate-normalised HSF1 focus index: stronger effect = lower value
# [6] = survival rescue of mitochondrial mutant cells in low glucose, primary screen, MELAS cybrids, Rieske KO mouse fibroblasts, CellTiter-Glo (AID 1508586;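 active means mean z-score across replicates of 1.96 or higher in either the MELAS or the Rieske mutant cell line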;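 further: z relative to plate mean and SD of compound and empty wells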)
# [7] = ovarian cancer cell viability with rucaparib, profiling panel, oncology-focused library, rucaparib conditional (AID 1508598); settings: patient-derived ovarian cancer cells, CellTiter-Glo viability, 144 h, stronger effect = lower value
structure (smiles),measurement,setting,value
C[C@@H]1CC2C3C[C@H](F)C4=CC(=O)C=C[C@]4(C)[C@@]3(F)[C@@H](O)C[C@]2(C)[C@@]1(OC(=O)c1ccco1)C(=O)SCF (some centres undefined),AC50,[1],20.9 µM (active)
same,outcome,[2],inactive
COc1cc(N2CCN(C)CC2)ccc1Nc1ncc2c(n1)N(C)c1ccccc1C(=O)N2,AC50,[1],20.9 µM (active)
same,outcome,[2],inactive
CN(C)CCCOc1ccc(-c2ccc3ncc4c(c3c2)n(C2CCOCC2)c(=O)n4C)cn1,AC50,[1],5.74 µM (active)
same,outcome,[3],inactive
O=c1oc2c(C3OCCCO3)c(O)ccc2c2c1CNCC2,outcome,[1],inactive
same,outcome,[3],inactive
same,outcome,[2],inactive
C[C@H](NC(=O)c1c(N)nn2cccnc12)c1cc2cccc(C#Cc3cnn(C)c3)c2c(=O)n1-c1ccccc1,AC50,[1],12.9 µM (active)
same,outcome,[2],inactive
COc1ccccc1C(=O)Nc1cc2c(cc1N1CCCCC1)n(C)c(=O)n2C,AC50,[1],18.6 µM (active)
same,outcome,[2],inactive
Nc1nccc(-c2c(-c3ccc(F)cc3)ncn2C2CCN(Cc3ccon3)CC2)n1,outcome,[1],inactive
same,outcome,[3],inactive
same,outcome,[2],inactive
c1ccc(-c2ccc(CNc3nc(-c4ccccn4)nnc3-c3ccccc3)cc2)cc1,AC50,[1],3.32 µM (active)
same,AC50,[3],10.5 µM (active)
same,IC50,[2],2.95 µM (active)
Cc1cc(Nc2ncnc3ccc(NC4=NC(C)(C)CO4)cc23)ccc1Oc1ccn2ncnc2c1,AC50,[1],14.8 µM (active)
same,outcome,[2],inactive
Clc1cc2c(NC3CCCC3)nnc(-c3ccncc3)c2cc1Cl,AC50,[1],23.5 µM (active)
same,outcome,[2],inactive
CN1CCN(C(=O)c2ccc(-c3ccc4c(C=O)c(O)ccc4c3)s2)CC1,AC50,[1],16.6 µM (active)
same,outcome,[2],inactive
CCOCOC[C@H](C[C@H](C)C(=O)NO)NC(=O)c1ccc(Oc2ccccc2)cc1,outcome,[1],inactive
same,outcome,[3],inactive
same,outcome,[2],inactive
O=C(Nc1ccc(OC(F)(F)F)cc1)c1sccc1NCc1ccnc2ccccc12,AC50,[1],16.6 µM (active)
same,AC50,[3],5.9 µM (active)
same,outcome,[2],inactive
same,fold change,"[4]; stronger effect = lower value, cell number ratio, induced over uninduced",0.889 (inactive)
same,fold change,[4]; measured here: relative caspase fold change +Dox/-Dox,1.05
same,cell count,"[4]; measured here: total cells with miR-34 induction, stronger effect = lower value",4270
same,cell count,[4]; measured here: total cells without miR-34 induction,4800
same,SSMD,[5],2.93
same,cell count,[5],7420
same,plate-normalised HSF1 focus index,[5],1.18 (inactive)
same,z-score,"[6]; MELAS cybrid survival, CellTiter-Glo 48 h, stronger effect = higher value",-0.433 (inactive)
same,z-score,"[6]; Rieske KO mouse fibroblast survival, CellTiter-Glo 72 h",0.766
same,viability,"[7]; at 0.000305 µM, OCI-C5x cells, with rucaparib 10 µM, 100% = cells with rucaparib alone",104% (inactive)
same,viability,"[7]; at 0.000305 µM, OCI-C5x cells, without rucaparib",102% (inactive)
same,viability,"[7]; at 0.000305 µM, OCI-P5x cells, with rucaparib 20 µM, 100% = cells with rucaparib alone",79.8% (active)
same,viability,"[7]; at 0.000305 µM, OCI-P5x cells, without rucaparib",88.5% (active)
same,viability,"[7]; at 0.00122 µM, OCI-C5x cells, with rucaparib 10 µM, 100% = cells with rucaparib alone",108% (inactive)
same,viability,"[7]; at 0.00122 µM, OCI-C5x cells, without rucaparib",110% (inactive)
same,viability,"[7]; at 0.00122 µM, OCI-P5x cells, with rucaparib 20 µM, 100% = cells with rucaparib alone",76.7% (active)
same,viability,"[7]; at 0.00122 µM, OCI-P5x cells, without rucaparib",81.1% (active)
same,viability,"[7]; at 0.00488 µM, OCI-C5x cells, with rucaparib 10 µM, 100% = cells with rucaparib alone",98.6% (active)
same,viability,"[7]; at 0.00488 µM, OCI-C5x cells, without rucaparib",105% (inactive)
same,viability,"[7]; at 0.00488 µM, OCI-P5x cells, with rucaparib 20 µM, 100% = cells with rucaparib alone",79.8% (active)
same,viability,"[7]; at 0.00488 µM, OCI-P5x cells, without rucaparib",79.7% (active)
same,viability,"[7]; at 0.0195 µM, OCI-C5x cells, with rucaparib 10 µM, 100% = cells with rucaparib alone",108% (inactive)
same,viability,"[7]; at 0.0195 µM, OCI-C5x cells, without rucaparib",113% (inactive)
same,viability,"[7]; at 0.0195 µM, OCI-P5x cells, with rucaparib 20 µM, 100% = cells with rucaparib alone",81% (active)
same,viability,"[7]; at 0.0195 µM, OCI-P5x cells, without rucaparib",79% (active)
same,viability,"[7]; at 0.0781 µM, OCI-C5x cells, with rucaparib 10 µM, 100% = cells with rucaparib alone",108% (inactive)
same,viability,"[7]; at 0.0781 µM, OCI-C5x cells, without rucaparib",113% (inactive)
same,viability,"[7]; at 0.0781 µM, OCI-P5x cells, with rucaparib 20 µM, 100% = cells with rucaparib alone",111% (inactive)
same,viability,"[7]; at 0.0781 µM, OCI-P5x cells, without rucaparib",108% (inactive)
same,viability,"[7]; at 0.313 µM, OCI-C5x cells, with rucaparib 10 µM, 100% = cells with rucaparib alone",98.2% (active)
same,viability,"[7]; at 0.313 µM, OCI-C5x cells, without rucaparib",110% (inactive)
same,viability,"[7]; at 0.313 µM, OCI-P5x cells, with rucaparib 20 µM, 100% = cells with rucaparib alone",107% (inactive)
same,viability,"[7]; at 0.313 µM, OCI-P5x cells, without rucaparib",110% (inactive)
same,viability,"[7]; at 1.25 µM, OCI-C5x cells, with rucaparib 10 µM, 100% = cells with rucaparib alone",94.5% (active)
same,viability,"[7]; at 1.25 µM, OCI-C5x cells, without rucaparib",107% (inactive)
same,viability,"[7]; at 1.25 µM, OCI-P5x cells, with rucaparib 20 µM, 100% = cells with rucaparib alone",103% (inactive)
same,viability,"[7]; at 1.25 µM, OCI-P5x cells, without rucaparib",112% (inactive)
same,viability,"[7]; at 5 µM, OCI-C5x cells, with rucaparib 10 µM, 100% = cells with rucaparib alone",89.4% (active)
same,viability,"[7]; at 5 µM, OCI-C5x cells, without rucaparib",117% (inactive)
same,viability,"[7]; at 5 µM, OCI-P5x cells, with rucaparib 20 µM, 100% = cells with rucaparib alone",77.3% (active)
same,viability,"[7]; at 5 µM, OCI-P5x cells, without rucaparib",54.8% (active)
CCNC(=O)Nc1ncc(-c2cc(-c3c(C)cc(OC)cc3C)nc(-c3cnccn3)n2)s1,outcome,[3],inactive
same,outcome,[2],inactive
